In PubChem BioAssay (NCATS) one finds activity change, negative = inhibition data, which are given here for 36 compounds.

Structures are written as SMILES. Records with an inconclusive call do not appear. Unmarked numbers belong to inactive results. The call rests on the fitted dose curve; in most records, active means well fitted curve in either direction with a large enough effect (not every such curve was filed as active); inconclusive means small, poorly fitted or top-dose-only effect, or another doubt; inactive means flat fitted curve, though single readings scatter.
On the % scale 0 is the no-effect control and ±100 the full control effect.

One test is described as follows: NFAT Signaling Pathway (AID 444). The note with it: Jurkat NFAT-bla M1, carbachol, beta-lactamase ratio, 5 h; at 7.69 µM (top of the series) unless noted. An excerpt: NCGC Assay Overview: The nuclear factor of activated T cells (NFAT) family of transcription factors has been found primarily in most immune system cells and some other non-immune cells. NFAT plays the immunomodulatory role, primarily in T-cell activation and differentiation. NFAT target genes are also involved in the regulation of apoptosis and differentiation in non-immune cell types. The NFAT sequence was engineered to the upstream of the ?-lactamase reporter gene and transfected into Jurkat cells with co-transfection of muscarinic receptor1 [provided by Invitrogen Corp]. When an extracellular stimulus, such as carbachol, binds to the GPCR M1 receptor, it stimulates a signaling cascade that activates NFAT response element and ?-lactamase expression by phosphorylating the NFAT binding protein. This cell based ?-lactamase reporter gene assay can accurately monitor any changes occurring along the NFAT pathway, and can be used for screening small molecule inhibitor or activator upon activation by carbachol EC50 concentration. A small molecular library were screened in a titration series resulting in AC50s (can be either IC50s or EC50s).
NCGC Assay Protocol Summary: The cells were prepared in RPMI 1640 medium containing 0.1% dialyzed FBS and 25 mM HEPES at 1.6 x 10^6cell/ml. The assay was performed in 1536-well plate format as follows: 5 ul of cell preparation 23 nl of compounds 1ul of carbachol (final concentration 1 uM) Briefly centrifuge the plates and incubate at 37 °C for 5 hours 1 ul of CCF4 dye mixture Incubate the plates at RT for 1 hour Read the plate in EnVision plate reader (Ex= 405nm, and Em1=460nm and Em2=530nm). The %Activity was determined from the ratio of 460nm/530nm. Data normalization and AC50 calculations were accomplished using GeneData software.
Consider `N#Cc1cccc(-c2nccc(-n3ccnc3)n2)c1`, for which the activity change, negative = inhibition was 10.9%. On to `O=c1c(-c2ccc(Cl)cc2)nc2cncnc2n1Cc1ccccc1Cl`, for which the activity change, negative = inhibition was -29.5%. As for `Cc1cnc(CNc2ccnc(-c3cccc(NS(C)(=O)=O)c3)n2)cn1`, the activity change, negative = inhibition is 13.5%. For `COc1ncc2nc(-c3ccccc3)c(=O)n(C[C@H]3CCCO3)c2n1`, the activity change, negative = inhibition is -13.8%. Regarding `Cc1ccccc1-c1nc(NCCN2CCOCC2)c2ccccc2n1`, the activity change, negative = inhibition is -9.08%. `O=c1cnc2cnc(Nc3ccccc3)nc2n1CCc1ccccc1`: the activity change, negative = inhibition was 9.72%. In the case of `COCCn1c(=O)c(-c2cccc(C#N)c2)nc2cnc(Oc3ccc(OC)cc3)nc21`, the activity change, negative = inhibition is 7%. On the same count and under the same terms, with `COc1ccc(NC(=O)N2CC[C@@]3(CCCN(S(C)(=O)=O)C3)C2)cc1` the figure was 4.27%; with `N#Cc1ccc(CN2CC[C@@]3(CCCN(C(=O)c4cccc(F)c4)C3)C2)cc1`, -12.5%.

As for `CN(C)C(=O)c1ccc(-c2nc(N(C)C)c3ccccc3n2)cc1`, the activity change, negative = inhibition is 16.5%.

Turning to `CCNc1ncc2ncc(=O)n(CCc3ccccc3)c2n1`, the activity change, negative = inhibition is 9.34%. In the case of `CC(=O)NCCNc1ncnc2ccc(-c3ccc4c(c3)OCO4)cc12`, the activity change, negative = inhibition was 12.4%. In the case of `CC(C)NC(=O)N1CCCC2(CCN(C(=O)c3cccn3C)CC2)C1`, the activity change, negative = inhibition was -17.7%. Regarding `COc1ccccc1CNc1cc(-c2cccc(NS(C)(=O)=O)c2)ncn1`, the activity change, negative = inhibition was -3.65%. The same measure, in the same setting: the result for `Cc1noc(C)c1C(=O)N1CCC2(CCCN(C(=O)Nc3ccccc3)C2)CC1` reads 0.607%; that for `O=C(c1cnccn1)N1CCC[C@@]2(CCN(c3ccccn3)C2)C1`, 0.825%.

For `COc1cccc(Nc2ncc3nc(-c4ccccc4)c(=O)n(C)c3n2)c1`, the activity change, negative = inhibition was -6.92%. `COc1ccc(Oc2ncc3nc(-c4ccccc4)c(=O)n(Cc4cccs4)c3n2)cc1`: the activity change, negative = inhibition was -1.01%. Consider `COc1cccc(-c2cncnc2NCc2cccs2)c1`, for which the activity change, negative = inhibition is 9.12%. With `Cc1cnc(CNc2cc(-c3ccccc3Cl)ncn2)cn1`, the activity change, negative = inhibition was 3.5%.

As to `CCNc1ncc2nc(-c3cn(C)c4ccccc34)c(=O)n(Cc3cccs3)c2n1`, the activity change, negative = inhibition is 8.06%. For the compound `N#Cc1ccccc1-c1ccc2ncnc(NCCN3CCOCC3)c2c1`, the activity change, negative = inhibition was -6.3%. In the case of `CC(C)NC(=O)N1CC2(CCN(C(=O)c3cccn3C)CC2)C1`, the activity change, negative = inhibition was -17.2%. On to `FC(F)(F)c1ccccc1-c1cncnc1NCCc1cnc[nH]1`, for which the activity change, negative = inhibition was -20%. As for `COCC(=O)N1CCC2(CC1)CN(c1ccccc1)C2`, the activity change, negative = inhibition is 2.5%. Take `O=c1c(-c2ccccc2)nc2cncnc2n1Cc1ccc(F)cc1`: the activity change, negative = inhibition is -1.65%. On to `c1ccc(CNc2nc(-c3ccoc3)nc3ccccc23)cc1`, for which the activity change, negative = inhibition is -7.24%. Regarding `CN(C)c1ccc(-c2ccc3ncnc(NC4CC4)c3c2)cc1`, the activity change, negative = inhibition is -2.46%. As to `COc1cccc(Cn2c(=O)c(-c3cccs3)nc3cnc(Nc4ccccc4)nc32)c1`, the activity change, negative = inhibition is -18.8%. With `CC(C)NC(=O)N1CCCC2(CCN(C(=O)c3ccco3)CC2)C1`, the activity change, negative = inhibition was -9.54%. As for `COc1ccccc1-c1cc(Nc2ccc(F)cc2)ncn1`, the activity change, negative = inhibition was -14.1%. Take `O=c1c(-c2ccc(F)c(F)c2)nc2cncnc2n1Cc1ccccc1Cl`: the activity change, negative = inhibition was -7.38%.

Staying with this test, now noted: Jurkat NFAT-bla M1, carbachol, beta-lactamase ratio, 5 h; at 17.2 µM (top of the series).
`C[C@@H]1COc2c(N3CCN(C)CC3)c(F)cc3c(=O)c(C(=O)O)cn1c23`: the activity change, negative = inhibition is -4.07%. Regarding `CO/N=C(\C(=O)N[C@@H]1C(=O)N2C(C(=O)O)=C(COC(C)=O)CS[C@@H]12)c1csc(N)n1`, the activity change, negative = inhibition was -7.64%. Take `C[C@@]12CC[C@@H]3c4ccc(O)cc4CC[C@H]3[C@H]1CC[C@H]2O`: the activity change, negative = inhibition was -19.1%. Take `C[C@@H](COc1ccccc1)N(CCCl)Cc1ccccc1`: the activity change, negative = inhibition is -10.8%.

Still in this test, the particulars now being: Jurkat NFAT-bla M1, carbachol, beta-lactamase ratio, 5 h; at 38 µM (top of the series).
Consider `C[C@@H]1COc2c(N3CCN(C)CC3)c(F)cc3c(=O)c(C(=O)O)cn1c23`, for which the activity change, negative = inhibition was 4.93%.

Take `CO/N=C(\C(=O)N[C@@H]1C(=O)N2C(C(=O)O)=C(COC(C)=O)CS[C@@H]12)c1csc(N)n1`: the activity change, negative = inhibition was 3.41%. On to `C[C@@]12CC[C@@H]3c4ccc(O)cc4CC[C@H]3[C@H]1CC[C@H]2O`, for which the activity change, negative = inhibition is -4.36%. With `C[C@@H](COc1ccccc1)N(CCCl)Cc1ccccc1`, the activity change, negative = inhibition is -22.8%.
